This is part of a sample that, as a whole, favours compounds with a hit. Of some 83,000 tested, about 20% had one in any assay.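 Treatment: one concentration, 48 hours, 96-well format. Scoring: percent growth, with anything below 10 considered active.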 A number with no mark means an inactive call. The source made the active and inactive calls.
How the values were obtained:
Assay in all cases: NCI-60 one-dose screen, 48 h (100 = growth as untreated, 0 = no growth, -100 = all killed)
Settings in all cases: 10 µM unless noted
SK-MEL-2 melanoma = system: SK-MEL-2 melanoma
EKVX NSCLC = system: EKVX NSCLC
SN12C renal = system: SN12C renal
UO-31 renal = system: UO-31 renal
TK-10 renal = system: TK-10 renal
ACHN renal = system: ACHN renal
CAKI-1 renal = system: CAKI-1 renal
A498 renal = system: A498 renal
CCRF-CEM leukemia = system: CCRF-CEM leukemia
MOLT-4 leukemia = system: MOLT-4 leukemia

Compound	growth (SK-MEL-2 melanoma)	growth (EKVX NSCLC)	growth (SN12C renal)	growth (UO-31 renal)	growth (TK-10 renal)	growth (ACHN renal)	growth (CAKI-1 renal)	growth (A498 renal)	growth (CCRF-CEM leukemia)	growth (MOLT-4 leukemia)
Cc1ccccc1OCC(O)COc1ccccc1C	102%	101%	83.9%	78.9%	120%	84.4%	80%	102%	85.2%	131%
CCOC(=O)C1=C(c2ccccc2)N=c2s/c(=C/c3ccc(Br)cc3)c(=O)n2C1c1ccc(O)cc1 (stereo not given)	95.9%	76.8%	85.2%	78.5%	91.7%	104%	62.2%	73.2%	83%	68%
Cc1ccc(S(=O)(=O)n2cc(C3C(Cl)C(=O)N3c3ccc(N4CCOCC4=O)cc3)c3ccccc32)cc1 (stereo not given)	74.7%	72.6%	44.5%	37.6%	88%	71.4%	24.9%	65.8%	29.5%	47.5%
CCN(CC)CCOc1nc2c3ccc(Cl)cc3nn2c2ccccc12	72.5%	28.9%	19.9%	-13.2% (active)	51%	8.93% (active)	16.5%	-12.2% (active)	30.6%	10.9%
Fc1ccc(COc2ccc(Nc3ncnc4sc5c(c34)CCCC5)cc2)cc1	84.4%	94.3%	81.1%	78.5%	84%	95.2%	99.6%	86.2%	97.6%	87.4%
CN(C)Cc1ccc(C(=O)Nc2ccc3ncnc(Nc4ccc(Oc5cccc(F)c5)c(Cl)c4)c3c2)cc1	-27.1% (active)	35.5%	11.4%	16%	1.66% (active)	-85.8% (active)	-42.2% (active)	19.2%	-0.132% (active)	-13.2% (active)
COc1ccc(NC(=O)c2ccc(C(=O)Nc3ccc(OC)cc3OC)cc2)c(OC)c1	80.4%	73.7%	65%	52.4%	69.7%	71.9%	68.1%	58.6%	90%	94.3%
CCCCCCCCn1ccc2cc(NC(=O)Cn3cc(CN4CCCCCC4)nn3)ccc21	-66.6% (active)	74.1%	23%	-87.6% (active)	71.4%	-36% (active)	-39.9% (active)	88.9%	1.06% (active)	-27.5% (active)
COc1ccc(/C(C)=C(\c2ccc(Cl)cc2)c2ccc(OCCN3CCCC3)cc2)cc1	40.6%	61.2%	66.5%	35.2%	69.5%	60.1%	24.4%	79.1%	29.1%	23.4%
COc1ccc2c(c1)c(-c1cc(-c3cn(C)c4ccc(OC)cc34)on1)cn2C	118%	106%	106%	80.6%	126%	89.9%	92.8%	105%	91.3%	86.3%
CCCCC(=O)Nc1ncc(Cc2ccccc2Cl)s1	55.8%	57.6%	42.4%	44.6%	62.8%	61.4%	37.8%	48.5%	57.3%	28.5%
Cc1cc2oc(=O)cc(CP(=O)(O)O)c2cc1O	102%	97.1%	93.5%	70.4%	107%	101%	90.9%	80.8%	103%	104%
COc1ccccc1-n1c(-c2cc(O)ccc2C)cn2c3c(=O)[nH]c(=O)n(C)c3nc12	89.7%	87.4%	41.6%	36.4%	99.2%	27.1%	39.8%	106%	114%	71.5%
COc1ccc(/C=C/C(=O)c2cc3c(N)c(C(=O)Nc4ccccc4C)sc3nc2C)cc1	14.5%	43.3%	26.4%	40.4%	32%	38.7%	23.3%	16.7%	16.4%	27.6%
C=C1C(=O)O[C@H]2[C@H]1CC/C(COC(=O)c1cc3cc(F)ccc3[nH]1)=C\CC[C@@]1(C)O[C@@H]21	-69% (active)	-78.1% (active)	-42% (active)	-88.1% (active)	-94.9% (active)	-88.5% (active)	-90.8% (active)	-40.2% (active)	-31.9% (active)	-16.2% (active)
COCCCOc1cc(C[C@@H](C[C@H](N)[C@@H](O)C[C@H](C(=O)NCC(C)(C)C(N)=O)C(C)C)C(C)C)ccc1OC	104%	92.6%	104%	84.4%	109%	101%	89.2%	103%	110%	103%
CC[C@H](C)[C@H](NC(=O)[C@H](CCCNC(=N)N)NC(=O)[C@H](Cc1c[nH]c2ccccc12)NC(=O)[C@@H](NC(=O)[C@H](CCCCN)NC(=O)[C@H](CCCCN)NC(=O)[C@@H](NC(=O)[C@@H](NC(=O)[C@@H](NC(=O)[C@H](CCCCN)NC(=O)[C@H](Cc1ccccc1)NC(=O)[C@H](CCCCN)NC(=O)[C@H](CCCCN)NC(=O)[C@H](Cc1ccccc1)NC(=O)[C@@H](NC(=O)[C@@H](N)CCCCN)[C@@H](C)CC)[C@@H](C)O)[C@@H](C)CC)[C@@H](C)CC)C(C)C)C(=O)N[C@@H](Cc1ccccc1)C(=O)NCC(=O)N[C@@H](CCCNC(=N)N)C(=O)N[C@@H](Cc1ccccc1)C(N)=O	-37.5% (active)	-71% (active)	-56.1% (active)	-68.2% (active)	-69.4% (active)	-54.7% (active)	-52.2% (active)	-40.9% (active)	17.6%	29%
Cc1nc2sc(C(=O)Nc3ccc(Cl)cc3)c(N)c2cc1C(O)c1ccccc1 (stereo not given)	56.6%	44.2%	40.6%	47.9%	60.3%	33.4%	47.5%	13.5%	13.4%	17.8%
O=C1c2cc3c(cc2-c2c1c1ccc(Cl)cc1c(=O)n2C[C@H](O)CO)OCO3	-9.57% (active)	4.75% (active)	10.1%	-85.6% (active)	14.6%	-72.2% (active)	-35.3% (active)	-79.1% (active)	9.33% (active)	-17.2% (active)
CCNCc1ccc(O)c2ncccc12	15.4%	25.1%	34%	18.1%	5.97% (active)	22.7%	35.3%	59.5%	27.3%	29%
Oc1c(I)cc(-c2nc3ccccc3s2)cc1CN(Cc1ccccn1)Cc1ccccn1	14.8%	8.07% (active)	17.3%	-26.6% (active)	14.5%	8.93% (active)	5.39% (active)	18.1%	7.86% (active)	0.129% (active)
COc1cc2c(cc1O)[C@@]1(C)[C@H](c3ccccc3Br)OC(=O)N1CC2	89.8%	82%	87.6%	85.3%	91.9%	83.2%	92.5%	89.6%	83%	90.8%
CN1CCN(c2ccc3c(c2)nc(NNC(=O)c2cnccn2)c2cccn23)CC1	64.8%	30.1%	27.6%	3.3% (active)	44.8%	8.28% (active)	22.5%	31.4%	11.4%	13.9%
COc1cc(/C=C2\CN(S(=O)(=O)c3ccc(C)cc3)C/C(=C\c3cc(CN4CCCCC4)c(O)c(OC)c3)C2=O)cc(CN2CCCCC2)c1O	-73.7% (active)	-81% (active)	-76.5% (active)	-89.1% (active)	-93.4% (active)	-98.9% (active)	-89% (active)	90%	-6.3% (active)	-23.7% (active)
CC1=NN(c2ccc(Cl)cc2)CC1(C)N=O (stereo not given)	105%	70.1%	88.4%	32.8%	105%	15.2%	60.4%	101%	34%	44.6%
CC1=CCC[C@@H]2C1(C)CC[C@H](C)[C@@]2(C)CC1=CC(=O)C(SC(C)(C)C)=CC1=O (stereo not given in full)	97.3%	70.7%	86.8%	66.2%	98.8%	77.5%	78.4%	88.6%	-23.5% (active)	36%

— PubChem BioAssay (NCI)
